Source: PubChem BioAssay (NCATS)
Inconclusive results are not listed. Activity calls are given as the source filed them. The call rests on the fitted dose curve; in most records, active means well fitted cell-killing curve with a large enough effect; inconclusive means small, poorly fitted or top-dose-only effect, or effect the other way; inactive means flat fitted curve, though single readings scatter.

Columns and labels:
Assay in all cases: Primary qHTS to identify gynecologic anti-cancer compounds using libraries of approved drugs and bioactive compounds (AID 1345084); further: nearly all actives have a fitted effect of over 55% in size
[1] = system: C33A; conditions: Gynecologic cancer cell panel viability, ATPlite luminescence, 48 h; series mostly up to 57.5 µM
Summary of the method: (§1)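 Cells, 1,000 per well, were allowed to settle for 16 h at 37 C before compound addition. Five concentrations were tested for 48 h, and viability was read by ATPlite luminescence after 15 min at room temperature.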

[2] = system: CAOV3; conditions: Gynecologic cancer cell panel viability, ATPlite luminescence, 48 h; series mostly up to 57.5 µM
Summary of the method: as §1

[3] = system: CASKI; conditions: Gynecologic cancer cell panel viability, ATPlite luminescence, 48 h; series mostly up to 57.5 µM
Summary of the method: as §1

[4] = system: Es-2; conditions: Gynecologic cancer cell panel viability, ATPlite luminescence, 48 h; series mostly up to 57.5 µM
Summary of the method: as §1

[5] = system: HeLa; conditions: Gynecologic cancer cell panel viability, ATPlite luminescence, 48 h; series mostly up to 57.5 µM
Summary of the method: as §1

[6] = system: Hek293T; conditions: Gynecologic cancer cell panel viability, ATPlite luminescence, 48 h, control line for the selectivity index; series mostly up to 57.5 µM
Summary of the method: as §1

[7] = system: JEG-3; conditions: Gynecologic cancer cell panel viability, ATPlite luminescence, 48 h; series mostly up to 57.5 µM
Summary of the method: as §1

[8] = system: OV90; conditions: Gynecologic cancer cell panel viability, ATPlite luminescence, 48 h; series mostly up to 57.5 µM
Summary of the method: as §1

[9] = system: PA-1; conditions: Gynecologic cancer cell panel viability, ATPlite luminescence, 48 h; series mostly up to 57.5 µM
Summary of the method: as §1

[10] = system: SKOV3; conditions: Gynecologic cancer cell panel viability, ATPlite luminescence, 48 h; series mostly up to 57.5 µM
Summary of the method: as §1

[11] = system: Tov-21-G; conditions: Gynecologic cancer cell panel viability, ATPlite luminescence, 48 h; series mostly up to 57.5 µM
Summary of the method: as §1

[12] = system: Tov112D; conditions: Gynecologic cancer cell panel viability, ATPlite luminescence, 48 h; series mostly up to 57.5 µM
Summary of the method: as §1
On the % scale 0 is the no-effect control and ±100 the full control effect.

N#Cc1cc(-c2n[nH]c(-c3ccncc3)n2)ccn1
inactive: Potency [1] | Potency [2] | outcome [3] | Potency [4] | Potency [5] | Potency [6] | Potency [7] | Potency [8] | Potency [9] | Potency [10] | Potency [11] | Potency [12]

COc1c2ccoc2nc2c(OC)c(O[C@@H]3O[C@@H](C)[C@H](O)[C@@H](O[C@@H]4O[C@H](CO)[C@@H](O)[C@H](O)[C@H]4O)[C@H]3OC(C)=O)ccc12
inactive: Potency [1] | Potency [2] | outcome [3] | Potency [4] | Potency [5] | Potency [6] | Potency [7] | Potency [8] | Potency [9] | Potency [10] | Potency [11] | Potency [12]

COc1cc(O)cc2c1C(=O)OC(C)C2 (centres undefined)
inactive: Potency [1] | Potency [2] | outcome [3] | Potency [4] | Potency [5] | Potency [6] | Potency [7] | Potency [8] | Potency [9] | Potency [10] | Potency [11] | Potency [12]

C[C@@H]1CC2OC(=O)C3=C2C(CCC3O)[C@@]12C[C@@H](c1ccoc1)OC2=O (some centres undefined)
inactive: Potency [1] | Potency [2] | outcome [3] | Potency [4] | Potency [5] | Potency [6] | Potency [7] | Potency [8] | Potency [9] | Potency [10] | Potency [11] | Potency [12]

COC(=O)C1(C)CCCC2(C)c3ccc(C(C)C)cc3C(O)C(O)C12 (centres undefined)
inactive: Potency [1] | Potency [2] | outcome [3] | Potency [4] | Potency [5] | Potency [6] | Potency [7] | Potency [8] | Potency [9] | Potency [10] | Potency [11] | Potency [12]

CC1(C)C[C@@H]2[C@H](C1)[C@@]1(C)C[C@]13C(O)OC[C@]3(O)[C@H]2O (some centres undefined)
inactive: Potency [1] | Potency [2] | outcome [3] | Potency [4] | Potency [5] | Potency [6] | Potency [7] | Potency [8] | Potency [9] | Potency [10] | Potency [11] | Potency [12]

C=C1CC[C@@H]2[C@@](C)(CO[C@@H]3O[C@H](CO)[C@@H](O)[C@H](O)[C@H]3O)[C@H](O)CC[C@@]2(C)[C@@H]1CC/C(C)=C/CO[C@@H]1O[C@H](CO)[C@@H](O)[C@H](O)[C@H]1O
inactive: Potency [1] | Potency [2] | outcome [3] | Potency [4] | Potency [5] | Potency [6] | Potency [7] | Potency [8] | Potency [9] | Potency [10] | Potency [11] | Potency [12]

CC(=O)OCC1=C[C@@H]2OC(=O)C3=CO[C@@H](O[C@@H]4O[C@H](CO)[C@@H](O)[C@H](O)[C@H]4O)[C@H]1[C@@H]32
inactive: Potency [1] | Potency [2] | outcome [3] | Potency [4] | Potency [5] | Potency [6] | Potency [7] | Potency [8] | Potency [9] | Potency [10] | Potency [11] | Potency [12]

C[C@]12CC[C@@H]3c4ccc(O)cc4CC[C@H]3[C@@H]1C[C@@H](O[C@@H]1O[C@H](C(=O)O)[C@@H](O)[C@H](O)[C@H]1O)[C@@H]2O
inactive: Potency [1] | Potency [2] | outcome [3] | Potency [4] | Potency [5] | Potency [6] | Potency [7] | Potency [8] | Potency [9] | Potency [10] | Potency [11] | Potency [12]

NC(=O)[C@H](Cc1ccccc1)NC(=O)[C@H](CCCN=C(N)N)NC(=O)C12CC3CC(CC(C3)C1)C2
inactive: activity change, negative = cytotoxicity [1] 15.1% [at 11.6 µM] | activity change, negative = cytotoxicity [2] 15.6% [at 11.6 µM] | activity change, negative = cytotoxicity [3] 5.13% [at 11.6 µM] | activity change, negative = cytotoxicity [4] 7.15% [at 11.6 µM] | activity change, negative = cytotoxicity [5] 9.3% [at 11.6 µM] | activity change, negative = cytotoxicity [6] 9.9% [at 11.6 µM] | activity change, negative = cytotoxicity [7] 17.3% [at 11.6 µM] | activity change, negative = cytotoxicity [8] -0.378% [at 11.6 µM] | activity change, negative = cytotoxicity [9] 5.55% [at 11.6 µM] | activity change, negative = cytotoxicity [10] 6.06% [at 11.6 µM] | activity change, negative = cytotoxicity [11] 4.32% [at 11.6 µM] | activity change, negative = cytotoxicity [12] -1.65% [at 11.6 µM]

C=C1CCC2(C(=O)OC3OC(CO)C(O)C(O)C3O)CCC3(C)C(=CCC4C5(C)CCC(OC6OC(CO)C(OC7OC(C)C(O)C(O)C7O)C(OC7OCC(O)C(O)C7O)C6O)C(C)(C)C5CCC43C)C2C1 (centres undefined)
inactive: activity change, negative = cytotoxicity [1] 5.83% [at 11.6 µM] | activity change, negative = cytotoxicity [2] 1.68% [at 11.6 µM] | activity change, negative = cytotoxicity [3] -6.54% [at 11.6 µM] | activity change, negative = cytotoxicity [4] -3.02% [at 11.6 µM] | activity change, negative = cytotoxicity [5] 11.1% [at 11.6 µM] | activity change, negative = cytotoxicity [6] 6.11% [at 11.6 µM] | activity change, negative = cytotoxicity [7] 12.2% [at 11.6 µM] | activity change, negative = cytotoxicity [8] 9.22% [at 11.6 µM] | activity change, negative = cytotoxicity [9] 18.7% [at 11.6 µM] | activity change, negative = cytotoxicity [10] 24.5% [at 11.6 µM] | activity change, negative = cytotoxicity [11] 0.21% [at 11.6 µM] | activity change, negative = cytotoxicity [12] 9.24% [at 11.6 µM]

CC(=O)O[C@@H]1C[C@@H](C)[C@](O)(CCC2=CC(=O)OC2)[C@@]2(C)CCCC(C)(C)C12 (some centres undefined)
inactive: Potency [1] | Potency [2] | outcome [3] | Potency [4] | Potency [5] | Potency [6] | Potency [7] | Potency [8] | Potency [9] | Potency [10] | Potency [11] | Potency [12]
